Assay results from PubChem BioAssay (EPA / NIEHS).
Active and inactive are the calls of the source. The calls were made as follows: active = hit-call score of the fitted dose curve at least 0.9, where 1 is the maximum; inactive = score below 0.9.

Assay: APR_HepG2_P-H2AX_72hr: Apredica 72-hour HepG2 Assay for H2AX Phosphorylation (AID 2282916);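 also: phospho-histone H2A.x immunostain intensity per cell marking DNA damage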
Conditions: imaging, actives raise or lower the signal
Procedure, shortened: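 Following 72 hr treatment with 0.39–200 uM compound, HepG2 cells were formaldehyde-fixed, permeabilized and stained for phospho-H2A.x; signal was measured by high-content imaging and fitted bidirectionally against DMSO controls.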

Compound | AC50 | outcome
CNS(=O)(=O)c1cc(C(=O)N2CCC(CCN3C4CCC3CC(n3c(C)nc5ccccc53)C4)(c3cccc(F)c3)CC2)c(Cl)cc1F (configuration not stated) | 11.1 µM (active) | 
C1=CCCC=CCCC=CCC1 |  | inactive
Clc1nc(Cl)c(Cl)c(Cl)c1Cl | 57.5 µM (active) | 
COC(=O)c1c(Cl)c(Cl)c(C(=O)OC)c(Cl)c1Cl |  | inactive
COc1ccc(-n2nc(C(F)F)cc2-c2ccc(S(C)=O)cc2)cc1 (configuration not stated) |  | inactive
O=C(O)c1cccc(Oc2ccccc2)c1 |  | inactive
Cc1ccc(O)cc1 |  | inactive
CCC(C)(C)C(=O)O[C@H]1C[C@@H](C)C=C2C=C[C@H](C)[C@H](CC[C@@H]3C[C@@H](O)CC(=O)O3)[C@H]21 | 58.8 µM (active) | 
Fc1ccccc1[C@@H](F)COC1CCC(Nc2ncnc3[nH]ncc23)CC1 (some centres not stated) | 51.3 µM (active) | 
C[C@](N)(Cc1ccc(O)c(O)c1)C(=O)O |  | inactive
C=CC(=C)CCC=C(C)C |  | inactive
Cn1c(=O)c2c(ncn2C)n(C)c1=O |  | inactive
Cc1ccc(N)cc1O |  | inactive
CCOC(=O)COc1ccc2c(c1)CC(NCC(O)c1cccc(Cl)c1)CC2 (configuration not stated) |  | inactive
Cn1c(=O)cc(Oc2ccc(F)cc2F)c2cnc(NCC(C)(C)O)nc21 |  | inactive
CC(C)=CCCC(C)CCO (configuration not stated) |  | inactive
CC(=O)OCCC(C)C |  | inactive
CCOCCO |  | inactive
CCCCC(CC)COC(=O)c1ccc(C(=O)OCC(CC)CCCC)cc1 (configuration not stated) | 31.5 µM (active) | 
O=c1n(CC2CO2)c(=O)n(CC2CO2)c(=O)n1CC1CO1 (configuration not stated) | 15.2 µM (active) | 
COc1ccc(/C=C/S(=O)(=O)NC(=O)c2ccc(C)cc2Cl)cc1 | 100 µM (active) | 
CC/C(=C\C(=N/O)C(N)=O)C(C)[N+](=O)[O-] (configuration not stated) |  | inactive
Cc1ccc(S(=O)(=O)O)cc1C |  | inactive
CCn1nc(Cc2ccccc2)cc1C1CCN(C[C@H]2C[C@H](N(C)[C@@H](C(=O)O)C(C)C)C[C@@H]2c2cccc(F)c2)CC1 |  | inactive
CCCCC(CC)COC(=O)CCCCCCCCC(=O)OCC(CC)CCCC (configuration not stated) | 68.2 µM (active) | 
CC(C)CCO |  | inactive
CCN(C(=O)c1cc(C)cc(OC[C@H](C)Nc2ccncc2)c1)C(C)C |  | inactive
O=C1CCCCCN1 |  | inactive
Cn1cnc([N+](=O)[O-])c1Sc1ncnc2nc[nH]c12 |  | inactive

Assay: APR_HepG2_MitoMembPot_72hr: Apredica 72-hour HepG2 Assay for Mitochondrial Membrane Potential (AID 2282917)
Conditions: imaging, actives raise or lower the signal
Procedure, shortened: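 HepG2 cells dosed 72 hr with compound at 0.39–200 uM in duplicate, 0.5% v/v DMSO final. Mitochondria stained with 250 nM MitoTracker Red CMXRos for 30 min before formaldehyde fixation, imaged by high-content fluorescence; bidirectional fit versus DMSO.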

Compound | outcome | AC50
CNS(=O)(=O)c1cc(C(=O)N2CCC(CCN3C4CCC3CC(n3c(C)nc5ccccc53)C4)(c3cccc(F)c3)CC2)c(Cl)cc1F (configuration not stated) | inactive | 
C1=CCCC=CCCC=CCC1 | inactive | 
Clc1nc(Cl)c(Cl)c(Cl)c1Cl | inactive | 
COC(=O)c1c(Cl)c(Cl)c(C(=O)OC)c(Cl)c1Cl | inactive | 
COc1ccc(-n2nc(C(F)F)cc2-c2ccc(S(C)=O)cc2)cc1 (configuration not stated) | inactive | 
O=C(O)c1cccc(Oc2ccccc2)c1 | inactive | 
Cc1ccc(O)cc1 | inactive | 
CCC(C)(C)C(=O)O[C@H]1C[C@@H](C)C=C2C=C[C@H](C)[C@H](CC[C@@H]3C[C@@H](O)CC(=O)O3)[C@H]21 | inactive | 
Fc1ccccc1[C@@H](F)COC1CCC(Nc2ncnc3[nH]ncc23)CC1 (some centres not stated) | inactive | 
C[C@](N)(Cc1ccc(O)c(O)c1)C(=O)O |  | 58.4 µM (active)
C=CC(=C)CCC=C(C)C | inactive | 
Cn1c(=O)c2c(ncn2C)n(C)c1=O | inactive | 
Cc1ccc(N)cc1O |  | 1.02 µM (active)
CCOC(=O)COc1ccc2c(c1)CC(NCC(O)c1cccc(Cl)c1)CC2 (configuration not stated) | inactive | 
Cn1c(=O)cc(Oc2ccc(F)cc2F)c2cnc(NCC(C)(C)O)nc21 | inactive | 
CC(C)=CCCC(C)CCO (configuration not stated) | inactive | 
CC(=O)OCCC(C)C | inactive | 
CCOCCO | inactive | 
CCCCC(CC)COC(=O)c1ccc(C(=O)OCC(CC)CCCC)cc1 (configuration not stated) | inactive | 
O=c1n(CC2CO2)c(=O)n(CC2CO2)c(=O)n1CC1CO1 (configuration not stated) | inactive | 
COc1ccc(/C=C/S(=O)(=O)NC(=O)c2ccc(C)cc2Cl)cc1 |  | 12.8 µM (active)
CC/C(=C\C(=N/O)C(N)=O)C(C)[N+](=O)[O-] (configuration not stated) | inactive | 
Cc1ccc(S(=O)(=O)O)cc1C | inactive | 
CCn1nc(Cc2ccccc2)cc1C1CCN(C[C@H]2C[C@H](N(C)[C@@H](C(=O)O)C(C)C)C[C@@H]2c2cccc(F)c2)CC1 | inactive | 
CCCCC(CC)COC(=O)CCCCCCCCC(=O)OCC(CC)CCCC (configuration not stated) |  | 83.4 µM (active)
CC(C)CCO | inactive | 
CCN(C(=O)c1cc(C)cc(OC[C@H](C)Nc2ccncc2)c1)C(C)C | inactive | 
O=C1CCCCCN1 | inactive | 
Cn1cnc([N+](=O)[O-])c1Sc1ncnc2nc[nH]c12 | inactive | 

Assay: APR_HepG2_MitoticArrest_72hr: Apredica 72-hour HepG2 Assay for Mitotic Arrest (AID 2282918)
Conditions: high-content imaging, actives raise or lower the signal
Procedure, shortened: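 Read-out is phospho-histone H3 immunofluorescence with Hoechst nuclear segmentation, imaged at 20x. Human HepG2 liver cells received ten concentrations (0.39–200 uM, final DMSO 0.5% v/v) for 72 hr before fixation. Gain or loss of signal was fitted relative to DMSO.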

Compound | AC50 | outcome
CNS(=O)(=O)c1cc(C(=O)N2CCC(CCN3C4CCC3CC(n3c(C)nc5ccccc53)C4)(c3cccc(F)c3)CC2)c(Cl)cc1F (configuration not stated) | 10.3 µM (active) | 
C1=CCCC=CCCC=CCC1 |  | inactive
Clc1nc(Cl)c(Cl)c(Cl)c1Cl | 34.1 µM (active) | 
COC(=O)c1c(Cl)c(Cl)c(C(=O)OC)c(Cl)c1Cl |  | inactive
COc1ccc(-n2nc(C(F)F)cc2-c2ccc(S(C)=O)cc2)cc1 (configuration not stated) |  | inactive
O=C(O)c1cccc(Oc2ccccc2)c1 |  | inactive
Cc1ccc(O)cc1 |  | inactive
CCC(C)(C)C(=O)O[C@H]1C[C@@H](C)C=C2C=C[C@H](C)[C@H](CC[C@@H]3C[C@@H](O)CC(=O)O3)[C@H]21 | 2.62 µM (active) | 
Fc1ccccc1[C@@H](F)COC1CCC(Nc2ncnc3[nH]ncc23)CC1 (some centres not stated) | 60 µM (active) | 
C[C@](N)(Cc1ccc(O)c(O)c1)C(=O)O |  | inactive
C=CC(=C)CCC=C(C)C |  | inactive
Cn1c(=O)c2c(ncn2C)n(C)c1=O |  | inactive
Cc1ccc(N)cc1O |  | inactive
CCOC(=O)COc1ccc2c(c1)CC(NCC(O)c1cccc(Cl)c1)CC2 (configuration not stated) | 23.1 µM (active) | 
Cn1c(=O)cc(Oc2ccc(F)cc2F)c2cnc(NCC(C)(C)O)nc21 |  | inactive
CC(C)=CCCC(C)CCO (configuration not stated) | 0.0229 µM (active) | 
CC(=O)OCCC(C)C |  | inactive
CCOCCO |  | inactive
CCCCC(CC)COC(=O)c1ccc(C(=O)OCC(CC)CCCC)cc1 (configuration not stated) |  | inactive
O=c1n(CC2CO2)c(=O)n(CC2CO2)c(=O)n1CC1CO1 (configuration not stated) | 15.8 µM (active) | 
COc1ccc(/C=C/S(=O)(=O)NC(=O)c2ccc(C)cc2Cl)cc1 | 102 µM (active) | 
CC/C(=C\C(=N/O)C(N)=O)C(C)[N+](=O)[O-] (configuration not stated) |  | inactive
Cc1ccc(S(=O)(=O)O)cc1C |  | inactive
CCn1nc(Cc2ccccc2)cc1C1CCN(C[C@H]2C[C@H](N(C)[C@@H](C(=O)O)C(C)C)C[C@@H]2c2cccc(F)c2)CC1 | 113 µM (active) | 
CCCCC(CC)COC(=O)CCCCCCCCC(=O)OCC(CC)CCCC (configuration not stated) | 111 µM (active) | 
CC(C)CCO |  | inactive
CCN(C(=O)c1cc(C)cc(OC[C@H](C)Nc2ccncc2)c1)C(C)C |  | inactive
O=C1CCCCCN1 |  | inactive
Cn1cnc([N+](=O)[O-])c1Sc1ncnc2nc[nH]c12 |  | inactive
